# Only some compounds are listed: those with a hit (about 21% of all), similar ones and a draw of the others.
# HCV inh = blocks hepatitis C virus. Huh7.5.1 HCVcc-Cre infection, luciferase reporter, 44 h. Potency, µM (highest dose often 41.8 µM), for inactives: top-dose activity change, negative = inhibition, most hits filed as inhibitors. hit rate 3.4% among 340,000. AID 651820; note: potency is the fitted concentration of half-maximal effect; % is set by controls: 0 for no effect and ±100 for the full control effect
#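 After 44 h co-culture of compound, cells and HCVcc-Cre (~0.5 moi), substrate is added for 15 min at room temperature and luciferase measured over 15 sec. Cells were seeded at 1,000/well and pre-cultured 4 h.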
# Pf growth 48h = inhibits P. falciparum growth in the first generation, 48 h; AID 504832; Potency, µM (titrated, usually from 28.7 µM), inactives show top-dose activity change, negative = inhibition, most hits filed as inhibitors; hit rate 5.9% among 310,000; P. falciparum luciferase growth in erythrocytes, 48 h; note: potency is the fitted concentration of half-maximal effect; % is set by controls: 0 for no effect and ±100 for the full control effect
#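 Erythrocytes infected with P. falciparum carrying an integrated firefly luciferase reporter (2% hematocrit, 0.1% parasitemia final) were exposed to compounds in RPMI 1640 with 0.5% Albumax at 37 C, 5% CO2. Growth inhibition was scored as reduced luminescence.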
# Pf growth 96h = P. falciparum growth inhibition at 96 hour, primary screen for plastid delayed-death inhibitors | P. falciparum luciferase reporter growth, 96 h | hit rate 6.9% among 320,000 | Potency, µM (series often up to 28.7 µM), for inactives: top-dose activity change, negative = inhibition, most hits filed as inhibitors; note: potency is the fitted concentration of half-maximal effect; % is set by controls: 0 for no effect and ±100 for the full control effect
#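 Two parasite generations (96 h, 37 C, 5% CO2) of compound exposure in infected erythrocytes (0.05% parasitemia, 2% hematocrit). Luciferase-reporter P. falciparum; decreased luminescence indicates inhibited growth, aimed at apicoplast-acting delayed death.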
# AMA1 RON2 block = AMA1-RON2 (P. falciparum) interaction inhibition; Potency, µM (titrated, usually from 58.2 µM), without a hit: at the top dose activity change, negative = inhibition, actives largely listed as inhibitors; hit rate 0.2% among 360,000; AlphaScreen AMA1-biotinylated RON2 peptide binding;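 note: potency is the fitted concentration of half-maximal effect; 0% = vehicle wells and -100% = peptide control; nearly all actives have a fitted effect of over 45% in size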
#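 AMA1 (3D7) with his tag at 25 nM final met compounds first, then biotinylated RON2 peptide at 25 nM; detection used donor plus acceptor beads, 10 µg/mL apiece, read by AlphaScreen after 30 min at room temperature.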
# Cycloheximide cs = counter-screen for Shiga toxin inhibitors: cycloheximide protein synthesis inhibition; cell reporter, cycloheximide protein synthesis inhibition counterscreen; max response, %; hit rate 12% among 300,000; in the data active = max response mostly above about 13%, no sharp cut-off; inactive = mostly below about 14%; note: read at 38.3 µM for the half of the compounds with a filed dose; 0% is about no effect
# Shiga toxin inh = Shiga toxin inhibition; inhibition, % at 38.7 µM; hit rate 9.2% among 290,000; Vero cells, Shiga toxin protein synthesis inhibition reporter; AID 2315; in the data active = inhibition mostly above about 28%, no sharp cut-off; inactive = mostly below about 43%; note: 0% is about no effect
# An asterisk follows results filed as active; i = inactive; ? = inconclusive; / = no result given; [ ] = another dose, or the depositor's remark. Unless noted, calls come from the whole dose curve; as a rule, active = well fitted curve in the direction sought with a large enough effect; inconclusive = small, poorly fitted or top-dose-only effect, or another doubt; inactive = no such curve, though single readings can be large; an effect the other way counts as inactive or inconclusive.
SMILES,HCV inh,Pf growth 48h,Pf growth 96h,AMA1 RON2 block,Cycloheximide cs,Shiga toxin inh
O=C(c1ccc2c(c1)OCO2)N1CCN(S(=O)(=O)c2ccc(Cl)cc2)CC1,14%,?,6%,-4%,6,-4
Cc1cc(F)ccc1N1CCC(N2CCN(C(C)C)C(CCO)C2)CC1 (centres undefined),?,-21%,10µM*,-16%,0,-11
COc1ccc(OC)c(C(=O)Nc2c(O)ccc3ccccc23)c1,?,/,/,-10%,/,/
Cc1cc2nc(C3CCCCC3)c(CC(C)(C)C)n2c(C)c1Br,/,/,/,-1%,/,/
Cc1ccc2nc3sc(C(=O)N4CCOCC4)c(N)c3cc2c1,28%,177%,-28%,10%,30*,54*
CCc1c(C(=O)N/N=C/c2cn[nH]c2-c2ccc(F)cc2)csc1C,20%,3%,-7%,10%,10,15
Cc1cc(NS(=O)(=O)c2ccc(NC(=O)COc3c(C)cc(Br)cc3C)cc2)no1,7%,-7%,9.3µM*,-13%,-4,-21
CN1CCN(c2ccc(-c3cccc(NC(=O)COc4ccc(Cl)cc4Cl)c3)nn2)CC1,11µM*,-86%,-2%,-3%,/,/
CC(C)(C)c1csc(NC(=O)c2cccs2)n1,?,55%,?,-12%,44*,71*
COc1cc(CNn2c(C)n[nH]c2=S)cc(Cl)c1OCC(=O)NC(C)(C)C,?,?,?,77%,11*,21
CCCn1nc(C(=O)Nc2ccc(N3CCOCC3)cc2)c2ccccc2c1=O,6%,-13%,38%,-4%,/,/
O=C(NC(=S)Nc1ccccc1Br)c1ccco1,-21%,-6%,?,3%,54*,99*
CCCCn1c(SCC(=O)NCc2cccs2)nc2c1c(=O)n(C)c(=O)n2C,-2%,/,9.3µM*,-3%,-2,-12
Fc1ccc(C(c2nnnn2C2CCCCC2)N2CCCC2)cc1 (centres undefined),24%,13µM*,-33%,-17%,-1,-22
CSc1ccccc1OCc1cc(C(=O)NC2CCOC2)no1 (centres undefined),7%,7%,41%,-16%,49*,49*
CN(c1ccccc1)S(=O)(=O)c1cccc(C(=O)NCCc2c[nH]c3ccccc23)c1,10µM*,/,/,-9%,/,/
COc1ccccc1NC(=O)N(C)C[C@@H]1OCc2cnnn2CCCC(=O)N([C@H](C)CO)C[C@H]1C,/,/,/,-7%,/,/
C/C(=C\COc1cc(=O)[nH]c2ccccc12)CCC(O)C(C)(C)O (centres undefined),0.32µM*,2%,3%,9%,-3,-19
O=C(N/N=C/c1ccoc1)c1cc(Br)ccc1O,10%,2%,270%,61%,31*,57
COc1ccc2[nH]c(CN3CCC(CO)(CCOc4ccccc4)CC3)c(C)c2c1,10µM*,?,?,-19%,-6,-10
Cc1ccc(S(=O)(=O)N2CCOCC2)cc1C(=O)O,15%,7%,/,-8%,-7,-15
O=C1CNC(=O)/C(=C\c2ccccc2)N1,12%,13%,31%,1%,-1,-3
COc1cccc(OCc2nc3ccccc3c(=O)n2N)c1,14%,68%,1%,12%,27*,84*
Cc1ccc(S(=O)(=O)N2CCN=C2SC(C)c2ccccc2)cc1 (centres undefined),?,-4%,?,7%,8,-5
CCOc1ccc(CCNC(=O)CS(=O)(=O)Cc2nc(-c3ccc(OC)cc3)oc2C)cc1,-13%,-17%,87%,-7%,1,-6
SMILES,HCV inh,Pf growth 48h,Pf growth 96h,AMA1 RON2 block,Cycloheximide cs,Shiga toxin inh
Cc1ccc(SCC(=O)NC(=O)NCCC(C)C)c(C)c1,-21%,0%,5%,0%,1,-8
CC(=O)c1ccc(Oc2cc(C)nc(NCc3ccccc3)n2)cc1,13µM*,?,?,2%,9,72
CCCCN(C=O)c1c(CC)nc2ccc(C(=O)NCCc3ccccn3)cn12,/,/,/,8%,/,/
COc1ccccc1CN1CC(C(=O)N(C)Cc2[nH]c3ccccc3c2C)CCC1=O (centres undefined),-22%,-29%,-18%,-20%,18,26
Cc1ccc(C2=C/C(=C/c3cccnc3)C(=O)O2)c(C)c1,5%,34%,0%,25%,11*,8
Cc1sc(NC(=O)C2=COCCO2)nc1-c1ccc(Br)cc1,?,-20%,-4%,-7%,/,/
CC1CCC(NC(=O)c2cccc(S(=O)(=O)N3CCN(c4ccccc4)CC3)c2)CC1 (centres undefined),0%,?,9%,-8%,/,/
COc1cc(C(=O)N[C@@H](Cc2c[nH]c3ccccc23)C(=O)O)cc(OC)c1OC,6%,4%,-3%,3%,35*,67*
Cc1cc(C(=O)N2CCN(S(=O)(=O)c3ccc(F)c(Cl)c3)CC2)c(C)o1,-6%,?,?,-2%,/,/
CC(C)c1ccc(/C=C/C(=O)Nc2nncs2)cc1,?,127%,68%,73%,49*,33*
CCCc1ccc(-c2cc(C(=O)NCCc3ccc(S(N)(=O)=O)cc3)c3ccccc3n2)cc1,?,167%,i,3%,54*,95*
CCOc1ccc(-c2nnn(CCC#N)n2)cc1OC,-1%,13%,28%,7%,7,21
CCCCn1nnnc1SCC(=O)Nc1ccc2c(c1)OCCO2,-3%,40%,?,-10%,7,17
CCC(=O)c1coc2ccc(O)cc12,35%,/,/,-10%,/,/
CN1C[C@@H]2[C@@H]3C(=O)N(Cc4ccccc4)C(=O)[C@@H]3[C@](Cc3ccccc3)(C1=O)N2C(=O)c1ccc(Br)cc1,-13%,/,/,-11%,/,/
CCOc1ccccc1CN1CCNC(=O)C1CC(=O)NCc1nc(C)cs1 (centres undefined),/,5%,9.3µM*,10%,1,-6
O=C(NCc1ccc(Cl)cc1)c1cc2ccccc2oc1=O,25%,-5%,5.2µM*,4%,14,11
CC(=O)Oc1ccc2occ(C(=O)c3cccs3)c2c1,0%,/,34%,-4%,37*,67*
